About 2,100 (0.66%) of roughly 320,000 compounds were called active. Roughly 53% stayed inconclusive and do not appear here. The call rests on the fitted dose curve; in most records, active means well fitted inhibition curve with a large enough effect in the signal ratio, with a control signal flat (not every such curve was filed as active); inconclusive means small, poorly fitted or top-dose-only effect, or effect the other way, or a change in a side signal; inactive means flat fitted curve, though single readings scatter; the % refers to the signal ratio. The entries come from a sample that favours actives as a whole.
Potency means the concentration at half of the fitted maximal effect.

This assay is described as follows: qHTS Assay for Lipid Storage Modulators in Drosophila S3 Cells.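 On cell number change: cells counted by Cell Tracker Red CMTPX staining in the red channel.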 On lipid storage change, negative = inhibition: on the % scale 0 is the no-effect control and ±100 the full control effect. The settings on record: BODIPY lipid droplet fluorescence, 18-24 h, cells fed with added oleic acid; cell number change: measured here: cell count max response; series mostly up to 46.1 µM; lipid storage change, negative = inhibition: at the top concentration. Put shortly:
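Laser-scanning cytometry quantifies lipid droplet accumulation (500–530 nm total intensity; droplet/cell object ratio) in oleic acid-fed (400 uM added) Drosophila S3 cells treated with a concentration series. 20 uM Triacsin C defined 100% inhibition.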
(Quantitative high-throughput screening tests each substance at several concentrations.)
On to `CC(=O)c1c(C)nn(-c2ccccc2)c1C`, for which the “lipid storage change, negative = inhibition” value is 7.42% (inactive) and the cell number change is 16.2%.

Consider `C=CCC(NCc1ccco1)c1ccc(OC)cc1` (centres undefined), for which the “lipid storage change, negative = inhibition” value is -17.7% (inactive) and the cell number change was -21.6%.

For the compound `Cc1ccc(C)c(-n2c(SCC(=O)O)nc3sc4c(c3c2=O)CCCC4)c1`, the Potency was 0.116 µM (active) and the cell number change was 13%.

On to `Cc1ccc(S(=O)(=O)c2nnn(-c3cccc(F)c3)c2N)cc1`, for which the “lipid storage change, negative = inhibition” value is 1.42% (inactive) and the cell number change is -21.1%.

As for `O=C(Nc1cccc(C(F)(F)F)c1)Oc1ccc(Cl)c2cccnc12`, the Potency is 8.2 µM (active) and the cell number change was -22.5%.

Take `CCc1ccc(-c2cc(C)no2)cc1S(=O)(=O)N1CC(=O)Nc2ccccc21`: the Potency is 4.11 µM (active) and the cell number change is -17.1%.

In the case of `Cc1ccc2c(c1)C1CN(C)CCC1N2S(=O)(=O)c1cccc(F)c1` (centres undefined), the Potency is 14.6 µM (active) and the cell number change was -8.15%.

`Cc1cc(C(=O)CN2C(=O)C(=O)N(C3CCCC3)C2=O)c(C)n1CCc1ccc(F)cc1`: the Potency was 20.6 µM (active) and the cell number change was found to be -15.3%.

Turning to `CC(=O)Nc1ccc(S(=O)(=O)N(C#N)c2nc(N(C)C)nc(N(C)C)n2)cc1`, the “lipid storage change, negative = inhibition” value was 0.237% (inactive) and the cell number change is -23%.

Consider `CCCCn1c(N)c(N(CC(C)C)C(=O)c2cnccn2)c(=O)[nH]c1=O`, for which the “lipid storage change, negative = inhibition” value was -3.52% (inactive) and the cell number change was -16.5%.

Take `O=C(Cc1ccc([N+](=O)[O-])cc1)NC(C(=O)O)C(O)c1cccc([N+](=O)[O-])c1` (centres undefined): the “lipid storage change, negative = inhibition” value is 19.1% (inactive) and the cell number change is -5.25%.

As to `O=C(COc1ccc(S(=O)(=O)N2CCOCC2)cc1)Nc1ccccc1F`, the outcome is “inactive [at 0.0737 µM]”.

With `CCC(C)(C)n1nnnc1C(c1cc2cc(C)cc(C)c2[nH]c1=O)N1CCCC1` (centres undefined), the “lipid storage change, negative = inhibition” value is 8.01% (inactive) and the cell number change is 6.4%.

For the compound `COc1ccc(-n2ncc3c(NCc4cccnc4)ncnc32)cc1`, the “lipid storage change, negative = inhibition” value is -11.6% (inactive) and the cell number change came out at -6.4%.

Take `O=C(CCN1c2ccccc2Sc2ccccc21)Oc1ccccc1`: the “lipid storage change, negative = inhibition” value is 1.68% (inactive) and the cell number change is -0.775%.

Turning to `CCOC(=O)N1CCC(N(CCN(C)C)C(=S)Nc2ccccc2OC)CC1`, the “lipid storage change, negative = inhibition” value is 1.39% (inactive) and the cell number change came out at 7.57%.

With `COc1ccc(NC(=O)C(OC(=O)c2ccc([N+](=O)[O-])o2)c2ccccc2)cc1Cl` (centres undefined), the “lipid storage change, negative = inhibition” value was 0.0378% (inactive) and the cell number change was 0.814%.

For the compound `CCCOc1ccc(Br)cc1CSC(=N)N`, the Potency is 18.4 µM (active) and the cell number change worked out at -27.5%.

For the compound `Clc1ccc(CN2CCCCCC2)cc1`, the “lipid storage change, negative = inhibition” value is 12.2% (inactive) and the cell number change amounted to 7.51%.

Take `CCOc1cc(/C=N/NC(=O)c2ccncc2)ccc1OC(=O)c1ccccc1`: the Potency was 12.6 µM (active) and the cell number change was -17.2%.

Turning to `CCOC(=O)C1CCN(C(c2cccc(F)c2)c2sc3nc(C)nn3c2O)CC1` (centres undefined), the compound was classed as inactive and the cell number change was found to be 9.03%.

`COC(=O)c1ccccc1NC(=O)CCNC(=O)Cn1cnc2ccccc2c1=O`: the “lipid storage change, negative = inhibition” value was -6.58% (inactive) and the cell number change came out at -2.73%.

For the compound `CC(C)CCNC(=O)CCc1nnc(COc2ccccc2)o1`, the “lipid storage change, negative = inhibition” value was 19.4% (inactive) and the cell number change is 3.37%.

As for `O=C(CCl)N(C/C=C/c1ccccc1)c1ccc2c(c1)OCCO2`, the outcome was inactive.

Turning to `Cc1cccc(Nc2nc(N)c([N+](=O)[O-])c(NCCO)n2)c1`, the “lipid storage change, negative = inhibition” value is 0.152% (inactive) and the cell number change is -0.837%.

With `Cc1ccc(NC(=O)CCSCCC(=O)Nc2ccc(C)c(C)c2)cc1C`, the “lipid storage change, negative = inhibition” value is 1.97% (inactive) and the cell number change is -13.5%.

As for `Nc1ccc(C(=O)OCCCc2nc3cc4ccccc4cc3[nH]2)cc1`, the Potency is 25.9 µM (active) and the cell number change turned out to be -15.5%.

Regarding `O=C(O)CNS(=O)(=O)Cc1ccccc1`, the “lipid storage change, negative = inhibition” value is 5.11% (inactive) and the cell number change came out at 2.83%.

For `C[C@@H](NC(=O)c1nc[nH]c1C(=O)NCC(=O)OC(C)(C)C)c1ccccc1`, the result was inactive and the cell number change is 2.99%.

For the compound `CCOc1ccc(CC(C(N)=O)C(N)=O)cc1CN(C)C`, the “lipid storage change, negative = inhibition” value was 8.24% (inactive) and the cell number change is -1.24%.

For `Cc1cc(C)c(S(=O)(=O)N2CCN(S(=O)(=O)N3CCOCC3)CC2)c(C)c1`, the result was inactive and the cell number change was 9.13%.

Consider `CCS(=O)(=O)c1ccc2oc(SCC(=O)Nc3ccc(OC)cc3)nc2c1`, for which the “lipid storage change, negative = inhibition” value is 11.2% (inactive) and the cell number change was 7.84%.

For the compound `O=C(O)CCC(=O)Nc1ccc(S(=O)(=O)c2ccc(NC(=O)CCC(=O)O)cc2)cc1`, the “lipid storage change, negative = inhibition” value is 25% (inactive) and the cell number change was 14.2%.

With `COc1cc(C(=O)Oc2ccc(C(=S)N3CCOCC3)cc2)cc(OC)c1OC`, the “lipid storage change, negative = inhibition” value is -15.9% (inactive) and the cell number change is -0.493%.

Consider `Cc1coc(=N)n1CC(=O)c1ccc(Cl)cc1`, for which the “lipid storage change, negative = inhibition” value was 12.1% (inactive) and the cell number change came out at 10.4%.

Take `COc1cccc(NC(=O)c2sc3nc4n(c(=O)c3c2C)CCC4)c1`: the Potency was 4.11 µM (active) and the cell number change was -27.4%.

As to `COc1ccc2[nH]cc(CCNC(=O)Cc3ccc(F)cc3)c2c1`, the “lipid storage change, negative = inhibition” value was 20.2% (inactive).

With `COc1ccc(NC(=O)C2CCCN2c2nn3c(=O)cc(C)nc3s2)cc1` (centres undefined), the “lipid storage change, negative = inhibition” value was -9.15% (inactive) and the cell number change is 13.8%.

As for `NS(=O)(=O)c1ccc(CCNC(=O)c2ccc3c(c2)OCCO3)cc1`, the “lipid storage change, negative = inhibition” value was -3.84% (inactive) and the cell number change was 12.5%.

Consider `O=C(N/N=C\c1cccnc1)C1c2ccccc2Oc2ccccc21`, for which the call was inactive and the cell number change was -0.813%.

In the case of `O=C1CC(c2ccc3c(c2)OCCO3)Oc2ccc([N+](=O)[O-])cc21` (centres undefined), the Potency is 7.31 µM (active) and the cell number change was -9.91%.

For the compound `CCOC(=O)CC1(c2ccccc2)CCOC(C)(C)C1` (centres undefined), the “lipid storage change, negative = inhibition” value is -20% (inactive) and the cell number change worked out at 5.31%.

As for `COC(=O)CCc1sc(Nc2ccccc2)nc1-c1ccc(OC)cc1`, the “lipid storage change, negative = inhibition” value was 1.84% (inactive) and the cell number change is -8.54%.

In the case of `Cc1noc(C)c1C(=O)Nc1nnc(CC(C)C)s1`, the outcome was inactive and the cell number change came out at 23.9%.

For the compound `C=CCOc1ccc(-c2nc3c(c(=O)[nH]c(=O)n3Cc3ccccc3)n2CCCOC)cc1`, the result was inactive and the cell number change came to 4.84%.

Turning to `CN(C)S(=O)(=O)N1CCN(c2cc(Cl)ccc2Cl)CC1`, the “lipid storage change, negative = inhibition” value is 16.6% (inactive) and the cell number change stood at -20.4%.

Take `COc1ccc(-n2c(=O)c(CCC(=O)N(C)Cc3ccccc3C)nc3ccccc32)cc1`: the “lipid storage change, negative = inhibition” value was -8.19% (inactive) and the cell number change was 24.8%.

As to `CCC(C)(C)NC(=O)CN(Cc1cccs1)C(=O)C(=O)Nc1ccc2c(c1)OCCO2`, the “lipid storage change, negative = inhibition” value was -17.7% (inactive) and the cell number change came to 3.41%.

As to `CN(C)C(=O)NC(Nc1ccc(Cl)cc1Cl)C(Cl)(Cl)Cl` (centres undefined), the outcome was inactive.

These data come from PubChem BioAssay AID2685 (National Center for Advancing Translational Sciences (NCATS), 2010).
